The sample as a whole holds a higher share of hits than the screen did.
PD-1 reversal = reversal of PD-1 mediated T-cell inhibition; primary human CD4 T cells, PD-L1 beads, CellTiter-Glo 96 h; activation, % (test concentration not listed); 29,000 tested, under 10 active; AID 2316; call rule not given here;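 note: 0% = median vehicle wells and 100% = positive control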
MITF inhib = MITF inhibition | TRPM1 promoter luciferase, luminescence, 24 h | inhibition, % (test concentration not listed) | 37,000 tested, 0.28% active; in the data active = inhibition above about 85%;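 note: human melanocyte line stably carrying TRPM1 promoter luciferase reporter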
YB-1 expr inh = YB-1 expression inhibition; U2OS, qRT-PCR YB-1 vs CDIP delta delta Cp, 16 h; hits give high values; zero = DMSO, each unit about twofold; delta delta Cp (YB-1 minus CDIP) (no concentration beside the values); 30,000 tested, 0.37% active; AID 434959;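 active = delta delta Cp rounded down to an integer at or above 3, about 3 SD of DMSO wells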;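 note: higher means less YB-1 transcript or more CDIP transcript relative to DMSO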
ROS inducer = raises reactive oxygen species in U2OS cancer cells. U2OS ROS induction, H2DCF-DA fluorescence. AID 624156. 46,000 tested, 2% active. ROS induction (% of piperlongumine), % at 10 µM; in the data active = ROS induction above about 79%, passing the limit was not always enough;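 note: 0% = DMSO vehicle median and 100% = reference compound median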
NOMO-1 viab = STK33 inhibitor candidate reducing NOMO-1 cell viability; NOMO-1 AML viability, CellTiter-Glo luminescence, 72 h; inhibition, % (concentration not given with the values); 37,000 tested, 7.5% active; in the data active = inhibition above about 80%
An asterisk follows results filed as active; ? = inconclusive; / = not tested or not shown; ! = not active in a repeat.

SMILES	PD-1 reversal	MITF inhib	YB-1 expr inh	ROS inducer	NOMO-1 viab
O=C(c1ccco1)N1N=C2c3ccccc3CCC2C1c1ccc(F)cc1 (configuration not stated)	0	40	-0.013	85*	48
CCNC(=S)N1N=C2c3ccccc3CCC2C1c1ccc(F)cc1 (configuration not stated)	-1	6	0.34	101*	113*
CC(C)Sc1ccc2nnc(-c3ccccn3)n2n1	/	/	/	20	/
COc1cccc(NC(=O)c2cnccc2C(F)(F)F)c1	0	-19	-0.25	16	1
Fc1ccc(C(c2ccc(F)cc2)N2CCN(C/C=C/c3ccccc3)CC2)cc1	-9	-9	0.055	4	116*!
CCc1ccc(C(Nc2ccccn2)c2cc(Cl)c3cccnc3c2O)cc1 (configuration not stated)	-13	?	/	28	123*
O=C1O[C@@H](c2ccccc2)[C@@H](c2ccccc2)N2[C@@H](c3ccc(OCCO)cc3)[C@]3(C(=O)Nc4ccc(C#CC5(O)CCCCCC5)cc43)[C@@H](C(=O)N3CCCCCCC3)[C@H]12	/	/	-0.34	135*	/
C[C@H]1CN([C@@H](C)CO)C(=O)Cc2cc(NS(=O)(=O)c3cccs3)ccc2O[C@@H]1CN(C)C	/	-6	0.067	43	32
COc1ccc(NC(=O)Nc2ccc3c(c2)C(=O)N([C@H](C)CO)C[C@H](C)[C@@H](CN(C)Cc2ccc(Cl)c(Cl)c2)O3)cc1	-1	4	0.48	14	28
COc1ccc(CCNC(=O)c2ccc(/C=C3\Oc4ccccc4NC3=O)cc2)cc1OC	/	/	/	19	/
CS(=O)(=O)N(CC(=O)Nc1c(F)cccc1F)C1CCCCC1	1	-9	/	-3	19
Cc1cc(C)cc(NC(=O)COc2ccc3cc(-c4ccccc4)c(=O)oc3c2)c1	-4	-24	/	21	66
C[C@H]1CN([C@@H](C)CO)C(=O)Cc2cc(NC(=O)CCCCCC(=O)Nc3ccccc3N)ccc2O[C@@H]1CN(C)Cc1ccc(-c2ccccc2)cc1	0	19	-0.34	28	140*
CCn1c(SCC(=O)c2cccc([N+](=O)[O-])c2)nnc1-c1ccc(Cl)cc1	0	-4	/	7	16
COc1ccccc1NC(=O)C1=C(C)Nc2ncnn2C1c1ccncc1 (configuration not stated)	2	7	/	-7	31
Cc1ccc(S(=O)(=O)N(C)CC(=O)Nc2ncc(C(F)(F)F)cc2Cl)cc1	1	-21	/	-14	11
O=C(CN1C(=O)c2ccccc2S1(=O)=O)Nc1cc(C(F)(F)F)ccc1Cl	/	-8	/	/	-2
Cc1c(Br)c([N+](=O)[O-])nn1C(C)C(=O)NCc1ccco1 (configuration not stated)	1	-7	/	-13	12
COc1cc2c(cc1NC(=O)CCOc1ccccc1C)oc1ccccc12	/	-23	/	/	7
COC(=O)C1(Cc2ccc(O)c(CC=C(C)C)c2)OC(=O)C(OC)=C1c1ccc(O)c(O)c1 (configuration not stated)	2	10	0.21	0	60
O=C(c1ccc2nc3ccccc3c(=O)n2c1)N1CCN(c2ccc(Cl)cc2)CC1	/	/	/	10	/
Cc1noc(C)c1S(=O)(=O)N(C)C[C@@H]1Oc2ccc(NS(C)(=O)=O)cc2C(=O)N([C@H](C)CO)C[C@@H]1C	1	-2	-0.31	5	2
CCOc1cc(/C=C2\SC(=O)N(Cc3ccc(F)cc3)C2=O)ccc1O	/	/	/	10	/
N#Cc1c(C(F)(F)F)cc(-c2cccs2)nc1SCC(=O)Nc1c(F)cccc1F	1	-23	/	2	16
C[C@@H]1CCCCO[C@@H](CN(C)Cc2ccc(C(=O)Nc3ccccc3N)cc2)[C@@H](C)CN([C@H](C)CO)C(=O)c2cc(NS(=O)(=O)c3cccs3)ccc2O1	0	15	-0.16	-1	139*
SMILES	PD-1 reversal	MITF inhib	YB-1 expr inh	ROS inducer	NOMO-1 viab
Cc1ccc(S(=O)(=O)N(C)C[C@@H]2Oc3ccc(NC(=O)CCC(F)(F)F)cc3CC(=O)N([C@@H](C)CO)C[C@@H]2C)cc1	0	15	0.31	12	134*
O=C(Nc1nnc(C2CCCCC2)s1)C1c2ccccc2Oc2ccccc21	/	/	/	8	/
CO[C@@]12[C@H](COC(N)=O)C3=C(C(=O)C(C)=C(N)C3=O)N1C[C@@H]1N[C@@H]12	-30	65	0.45	-7	142*
Cc1ccc2c(=O)c(C(=O)c3ccccc3)coc2c1	0	-18	0.2	-11	130*
CC1CCN(S(=O)(=O)c2ccc(NC(=O)c3ccc(C(C)(C)C)cc3)cc2)CC1	0	40	0.14	36	114*
C[C@@H]1CN([C@H](C)CO)C(=O)Cc2cc(NS(=O)(=O)c3ccc(F)cc3)ccc2O[C@H]1CN(C)Cc1ccc(Cl)c(Cl)c1	/	12	-0.076	44	102*
N#C/C(=C\c1ccc(Cl)cc1)c1ccccc1	0	-19	0.021	15	17
CCC(C)C1NC(=O)C(CCC(=O)O)N(C)C(=O)C(C(C)C)N(C)C(=O)CNC(=O)C2CCCN2C(=O)C(Cc2ccccc2)NC(=O)C(C(C)CC)OC(=O)C(CCC(=O)O)N(C)C(=O)C(C(C)C)NC(=O)C2CCCCN2C1=O (configuration not stated)	2	59	0.22	26	110*
COc1ccc(CN(C)C[C@@H]2Oc3ccc(NC(=O)NC4CCCCC4)cc3CC(=O)N([C@@H](C)CO)C[C@@H]2C)cc1	/	5	-0.34	-1	9
COc1ccc(NC(=O)Nc2cccc3c2O[C@@H](CN(C)Cc2ccc(Oc4ccccc4)cc2)[C@@H](C)CN([C@H](C)CO)C3=O)cc1	-4	-1	0.043	49	117*
COCCCNC(=O)c1cc(-c2ccccc2)nc2c(C)cc(C)cc12	-2	-22	/	-2	41
C[C@@H]1CN([C@@H](C)CO)C(=O)c2cccc(NC(=O)c3ccc(-c4nccs4)cc3)c2O[C@H]1CN(C)Cc1ccc(C(F)(F)F)cc1	-4	69	0.042	71	99*
